Calls of active or inactive are those of the source.

We go through six molecules from PubChem BioAssay.

In test [1] the test system is Plasmodium falciparum Sir2 (PF13_0152, Sir2A). Description: Plasmodium falciparum Sir2A binding compounds – biochemical, small-molecule microarray, 635 nm fluorescence, primary screen (AID 1098).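 Note: score merges spot fluorescence intensity with its signal-to-noise ratio.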 The conditions noted are these: fluorescence 635 nm, higher = more signal.
Test [2] is described as follows: probe aDKK1 binding to arrayed compounds – biochemical, biotinylated probe, 635/667 nm fluorescence, primary screen (AID 1099).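 Note: score merges 667nm spot fluorescence with signal to noise across triplicate slides.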 The conditions noted are these: small-molecule microarray, higher = more signal.
The nature of test [3]: probe aCHRDL2 binding to arrayed compounds – biochemical, biotinylated probe, 635/667 nm fluorescence, primary screen (AID 1100). The conditions noted are these: small-molecule microarray, higher = more signal.
The nature of test [4]: change in splice reporter luminescence, either direction, cell-based, HEK293, spliceosome inhibition project, primary screen (AID 1101).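 Note: HEK293 cells carrying a splicing-competent luciferase reporter gene; test concentration not given here.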 The conditions noted are these: HEK293 splicing luciferase reporter, 24 h, higher = more signal, called active from +8 up or from −8 down.
The target of test [5] is Fibroblast growth factor 10 (Homo sapiens) (UniProt O15520). Description: compounds binding fibroblast growth factor 10 – biochemical, small-molecule microarray, 635 nm fluorescence, primary screen (AID 1102). The conditions noted are these: FGF10 binding, fluorescence 635 nm, higher = more signal.
Sequence of Fibroblast growth factor 10 (Homo sapiens) (O15520 whole entry, looked up): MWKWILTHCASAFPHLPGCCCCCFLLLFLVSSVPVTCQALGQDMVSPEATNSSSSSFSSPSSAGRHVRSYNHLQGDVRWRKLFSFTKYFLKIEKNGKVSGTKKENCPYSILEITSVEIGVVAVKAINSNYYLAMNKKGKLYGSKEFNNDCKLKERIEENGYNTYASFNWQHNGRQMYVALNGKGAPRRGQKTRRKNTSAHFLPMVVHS
In test [6] the test system is glycogen synthase kinase-3 (GSK3A per assay name; protocol says GSK3B). As to the kind of experiment: compounds binding glycogen synthase kinase-3 – biochemical, small-molecule microarray, 635 nm fluorescence, GSK3A, primary screen (AID 1103). Note: the record names both GSK3A and GSK3B. The conditions noted are these: fluorescence 635 nm, higher = more signal.
Test [7] addresses Epidermal growth factor receptor (Homo sapiens) (UniProt P00533). Description: compounds binding epidermal growth factor receptor – biochemical, small-molecule microarray, 635 nm fluorescence, primary screen (AID 1104).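 Note: score merges 667 nm emission intensity with spot signal to noise over triplicate slides.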 The conditions noted are these: EGFR binding, higher = more signal.
In test [8] the target is Follistatin-related protein 3 (Homo sapiens) (UniProt O95633). As to the kind of experiment: compounds binding follistatin-related protein 3 – biochemical, small-molecule microarray, 635 nm fluorescence, primary screen (AID 1105).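 Note: score merges emission near 667 nm and signal to noise per printed spot across three slides.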 The conditions noted are these: FSTL3 binding, higher = more signal.
Sequence of Follistatin-related protein 3 (Homo sapiens) (O95633 whole entry, looked up): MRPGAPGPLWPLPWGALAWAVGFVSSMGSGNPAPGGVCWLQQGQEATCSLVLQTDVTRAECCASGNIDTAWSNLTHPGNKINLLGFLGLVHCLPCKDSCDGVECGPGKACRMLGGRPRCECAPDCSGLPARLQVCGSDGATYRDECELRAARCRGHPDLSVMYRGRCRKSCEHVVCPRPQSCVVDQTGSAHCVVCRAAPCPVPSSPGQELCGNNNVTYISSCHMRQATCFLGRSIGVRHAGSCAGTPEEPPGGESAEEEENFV
Test [9] deals with Dickkopf-related protein 1 (Homo sapiens) (UniProt O94907). As to the kind of experiment: small molecules binding DKK1 protein – biochemical, small-molecule microarray, 635 nm fluorescence scan, primary screen (AID 1106).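 Note: score merges emission near 667 nm with signal to noise over three replicate slides.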 The conditions noted are these: higher = more signal.
Sequence of Dickkopf-related protein 1 (Homo sapiens) (O94907 whole entry, looked up): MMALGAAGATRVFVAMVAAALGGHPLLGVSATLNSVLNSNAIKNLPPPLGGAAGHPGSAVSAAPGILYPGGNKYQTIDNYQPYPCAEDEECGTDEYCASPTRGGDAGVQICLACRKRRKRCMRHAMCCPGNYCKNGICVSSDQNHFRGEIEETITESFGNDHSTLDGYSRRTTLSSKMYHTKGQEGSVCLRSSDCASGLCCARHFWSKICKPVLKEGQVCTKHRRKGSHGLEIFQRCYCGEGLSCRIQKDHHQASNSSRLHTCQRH
Test [10] has as its system Inhibin beta A chain (activin A). Description: small molecules binding activin A – biochemical, small-molecule microarray, 635 nm fluorescence scan, primary screen (AID 1107).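 Note: mouse activin A protein probed at 4.33 µg/mL on printed slides; score merges bound-protein fluorescence near 667 nm with spot signal-to-noise.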 The conditions noted are these: INHBA, higher = more signal.
In test [11] the test system is Human papillomavirus type 1a protein E7 (residues 44-93). Description: small molecules binding HPV E7 44-93 – biochemical, small-molecule microarray, residues 44-93, 635 nm fluorescence, primary screen (AID 1108).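 Note: E7 fragment applied at 1 µg/mL in TBST for 1 h at 4 C; score combines spot fluorescence with its signal to noise ratio.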 The conditions noted are these: fluorescence 635 nm, higher = more signal.
A short description of test [12]: hepatitis C replication reporter changes, two-sided – Huh7 cells, luciferase reporter, HCV replication inhibitor project, primary screen (AID 1109).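 Note: huh7 hepatoma cells harbouring a luciferase neomycin HCV replicon reporter; luciferase luminescence as measure of HCV replicon replication; test concentration not given here.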 The conditions noted are these: Huh7 HCV replicon luciferase reporter, 48 h; higher = more signal.
Test [13] has as its target Left-right determination factor 2 (Homo sapiens) (UniProt O00292). As to the kind of experiment: small molecules binding LEFTY2 protein – biochemical, small-molecule microarray, 635 nm fluorescence scan, primary screen (AID 1110). The conditions noted are these: higher = more signal.
For test [14], the target named is Calmodulin-1 (Homo sapiens) (UniProt P0DP23). Description: small molecules binding calmodulin-1 with EGTA – biochemical, small-molecule microarray, Cy5-labelled CALM1, profiling panel (AID 1111).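 Note: labelled calmodulin applied in Tris saline Tween buffer holding calcium plus EGTA and DTT.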 The conditions noted are these: Cy5-CALM1 binding fluorescence, higher = more signal.
The target is the same in test [15]. As to the kind of experiment: small molecules binding Ca-loaded calmodulin-1 – biochemical, small-molecule microarray, Cy5-labelled CALM1, plus calcium, artefact control for SMM control-protein annotation, profiling panel (AID 1112).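 Note: score merges spot fluorescence with signal to noise from triplicate slides.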 The conditions noted are these: Cy5-CALM1 binding fluorescence, higher = more signal.
Test [16] in a line: probe aWnt5a binding to arrayed compounds – biochemical, biotinylated probe, 635/667 nm fluorescence, primary screen (AID 1113).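 Note: score merges 667 nm fluorescence intensity with signal-to-noise per printed feature.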 The conditions noted are these: small-molecule microarray, higher = more signal.
Test [17] can be described thus: probe aShh binding to arrayed compounds – biochemical, biotinylated probe, 635/667 nm fluorescence, primary screen (AID 1114).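 Note: probe is biotin-labelled aShh protein from a stem cell growth factor screen; measures binding of labelled protein to compounds printed on the slide; score merges feature fluorescence at 667 nm with signal-to-noise.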 The conditions noted are these: small-molecule microarray, higher = more signal.
Test [18] is described as follows: probe aNog binding to arrayed compounds – biochemical, biotinylated probe, 635/667 nm fluorescence, primary screen (AID 1115).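 Note: probe is biotinylated aNog protein used at 0.15 µg/mL for 1 h at 4 C; z-score combines 667 nm fluorescence of each spot with its signal to noise.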 The conditions noted are these: small-molecule microarray, higher = more signal.
Test [19] concerns the target Torsin-1A-interacting protein 1 (Homo sapiens) (UniProt Q5JTV8). As to the kind of experiment: compound microarray binding of lysate hLAP1 – cell lysate, small-molecule microarray, COS7 lysate, 635/667 nm fluorescence, primary screen (AID 1116). The conditions noted are these: 635 nm fluorescence, higher = more signal.
Test [20] addresses Alpha-bungarotoxin (Bungarus multicinctus) (UniProt P60615). As to the kind of experiment: compounds binding labelled alpha-BTX control protein – biochemical, small-molecule microarray, Alexa647 label, 635/667 nm fluorescence, artefact control for SMM control protein annotation, profiling panel (AID 1117). The conditions noted are these: alpha-BTX-A647 binding fluorescence, higher = more signal.

Sequence of Left-right determination factor 2 (Homo sapiens) (O00292 whole entry, looked up): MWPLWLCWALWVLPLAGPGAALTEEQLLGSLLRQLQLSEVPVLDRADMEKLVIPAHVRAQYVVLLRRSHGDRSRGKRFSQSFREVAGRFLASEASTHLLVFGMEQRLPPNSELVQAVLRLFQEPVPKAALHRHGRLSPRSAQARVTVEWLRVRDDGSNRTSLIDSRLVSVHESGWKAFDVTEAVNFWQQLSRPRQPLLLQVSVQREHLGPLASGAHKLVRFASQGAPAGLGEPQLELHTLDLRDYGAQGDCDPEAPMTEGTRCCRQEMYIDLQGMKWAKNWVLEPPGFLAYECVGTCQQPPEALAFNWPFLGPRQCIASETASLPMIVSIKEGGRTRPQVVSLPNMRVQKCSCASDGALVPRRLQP
Sequence of Alpha-bungarotoxin (Bungarus multicinctus) (P60615 whole entry, looked up): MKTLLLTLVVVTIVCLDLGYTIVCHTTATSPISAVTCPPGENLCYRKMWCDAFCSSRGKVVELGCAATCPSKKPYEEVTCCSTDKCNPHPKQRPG
Sequence of Torsin-1A-interacting protein 1 (Homo sapiens) (Q5JTV8 whole entry, looked up): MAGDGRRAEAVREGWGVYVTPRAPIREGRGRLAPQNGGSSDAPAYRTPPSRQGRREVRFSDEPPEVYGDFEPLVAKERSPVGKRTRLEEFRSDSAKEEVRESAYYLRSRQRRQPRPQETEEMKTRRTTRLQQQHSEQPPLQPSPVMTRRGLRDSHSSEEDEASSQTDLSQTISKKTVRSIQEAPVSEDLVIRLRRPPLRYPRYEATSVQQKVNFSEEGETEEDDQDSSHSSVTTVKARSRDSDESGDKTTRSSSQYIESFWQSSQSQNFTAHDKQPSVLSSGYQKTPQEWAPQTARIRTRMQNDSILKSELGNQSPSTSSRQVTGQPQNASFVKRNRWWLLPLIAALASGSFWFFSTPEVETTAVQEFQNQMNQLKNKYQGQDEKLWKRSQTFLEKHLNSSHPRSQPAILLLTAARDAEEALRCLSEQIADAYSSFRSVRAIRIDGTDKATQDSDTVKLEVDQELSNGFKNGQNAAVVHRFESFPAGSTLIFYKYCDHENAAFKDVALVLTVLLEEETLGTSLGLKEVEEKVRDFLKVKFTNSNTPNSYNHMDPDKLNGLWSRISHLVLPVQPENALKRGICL
Sequence of Epidermal growth factor receptor (Homo sapiens) (P00533 whole entry, looked up): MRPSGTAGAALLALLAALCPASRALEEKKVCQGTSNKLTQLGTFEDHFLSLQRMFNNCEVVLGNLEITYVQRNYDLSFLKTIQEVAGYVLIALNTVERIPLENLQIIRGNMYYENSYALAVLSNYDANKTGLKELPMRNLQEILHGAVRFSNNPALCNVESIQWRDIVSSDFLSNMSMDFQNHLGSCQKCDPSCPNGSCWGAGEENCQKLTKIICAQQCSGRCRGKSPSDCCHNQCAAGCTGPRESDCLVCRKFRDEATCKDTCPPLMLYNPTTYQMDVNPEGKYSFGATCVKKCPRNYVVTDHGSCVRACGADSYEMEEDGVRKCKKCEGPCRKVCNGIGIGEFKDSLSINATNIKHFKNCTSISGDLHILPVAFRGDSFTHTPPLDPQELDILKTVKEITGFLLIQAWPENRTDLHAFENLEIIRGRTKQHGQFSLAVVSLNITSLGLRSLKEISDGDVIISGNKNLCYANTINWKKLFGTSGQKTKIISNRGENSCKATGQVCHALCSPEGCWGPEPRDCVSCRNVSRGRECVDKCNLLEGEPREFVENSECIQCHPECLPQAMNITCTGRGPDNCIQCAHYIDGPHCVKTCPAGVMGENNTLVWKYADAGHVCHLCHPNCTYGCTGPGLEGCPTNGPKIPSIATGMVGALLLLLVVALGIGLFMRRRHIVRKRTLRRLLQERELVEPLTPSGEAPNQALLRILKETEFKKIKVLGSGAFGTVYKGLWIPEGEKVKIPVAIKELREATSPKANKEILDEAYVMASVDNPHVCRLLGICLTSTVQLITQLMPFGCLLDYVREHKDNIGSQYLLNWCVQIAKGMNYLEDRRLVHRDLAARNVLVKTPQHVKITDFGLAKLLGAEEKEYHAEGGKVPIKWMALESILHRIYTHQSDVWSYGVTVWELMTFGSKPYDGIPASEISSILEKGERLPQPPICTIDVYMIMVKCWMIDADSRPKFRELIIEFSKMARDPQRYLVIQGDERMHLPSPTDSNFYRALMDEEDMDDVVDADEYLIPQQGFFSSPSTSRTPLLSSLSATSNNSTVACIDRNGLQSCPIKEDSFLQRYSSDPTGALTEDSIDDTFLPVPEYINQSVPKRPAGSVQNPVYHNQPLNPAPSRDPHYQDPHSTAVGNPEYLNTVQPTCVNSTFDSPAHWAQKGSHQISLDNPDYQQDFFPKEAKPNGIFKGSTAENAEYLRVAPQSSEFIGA

Turning to `O=C(NCc1ccccc1)[C@@H]1c2ccccc2C(=O)N(Cc2cc(F)cc(C(F)(F)F)c2)[C@H]1c1ccc(CO)cc1`, the composite z-score in test [1] is 1.09; in test [2], 0.125; in test [3] it was 0.519; in test [5], 0.29; in test [6], 0.243; in test [7], -0.0881. The composite z-score is 0.588 in [8]; -0.0135 in [9]; 0.517 in test [10]; 1.44 in [11]; -0.244 in test [13]; -0.174 in test [14]. Also, the composite z-score in test [15] was -0.707; in test [16], -0.096; in test [17], 0.163; in [18], -0.339; in test [19], 1.15; in [20], 0.258. Also, the figures for the z-score in test [4] and in [12] were -0.945 (inactive) and -0.132, respectively.
For the molecule `CC1CC/C=C\[C@H]2OC34C=CCN(Cn5nnc6ccccc65)C(=O)[C@H]3N(CCCO)C(=O)[C@@H]4C2C(=O)O1` (stereo not given in full), the composite z-score in test [1] was 1.14; in test [2], -0.12; in test [3], 0.763; in test [5], -1.04; in [6], -1.31; in test [7] it was -0.991. Further, the composite z-score in [8] was -0.97; in test [9], -1.6; in [10], 0.767; in test [11], -0.311; in [13], -1.28; in test [14], -0.484. In addition, the composite z-score in test [15] was 0.25; in test [16], -0.228; in test [17], 0.0121; in [18], -0.201; in test [19], 0.479; in test [20], -0.744. Moreover, the results for the z-score in test [4] and in [12] were -0.538 (inactive) and -0.486, respectively.
For `Cc1cccc(/C=C/C=O)c1`, the composite z-score in test [1] is 0; in test [2] it was -0.101; in test [3], 0.558; in test [5], -0.0736; in test [6], -0.0687; in test [7], -0.391. Also, the composite z-score in test [8] was 0.119; in [9], -0.214; in [10] it was 0.561; in test [11], 0.63; in test [13] it was -0.478; in test [14], 0.613. The composite z-score in [15] was 0.207; in test [16], -0.0944; in test [17] it was -0.214; in test [18], -0.104; in test [19], -0.476; in test [20], 0.549. The z-score in [4] was 0.465 (inactive); in [12] it was 0.33.
Consider `O=C1OCC=C[C@H]2OC34C=CCN(CCN5CCOCC5)C(=O)[C@H]3N(CCCCCCO)C(=O)[C@@H]4[C@@H]12` (stereo not given in full), for which the composite z-score in test [1] is 1.18; in test [2], -0.148; in [3] it was 0.251; in test [5], -0.231; in [6], -0.162; in test [7], -0.0057. Besides, the composite z-score in [8] is 0.376; in test [9], 0.0105; in test [10] it was 1.35; in test [11], -0.139; in [13], -0.207; in test [14] it was -0.238. In addition, the composite z-score was -0.695 in test [15]; -0.176 in test [16]; -0.0904 in test [17]; 0.0395 in test [18]; 1.37 in [19]; 0.0977 in test [20]. For the same molecule, the z-score is 0.364 (inactive) in test [4] and -0.413 in test [12].
`C=CCC(OC(C)=O)[C@@H]1[C@@H](N(Cc2cc3ccccc3o2)C(=O)c2ccc(-c3ccccc3)cc2)c2cc(OCCCO)ccc2N1C(=O)Cc1ccc2ccccc2c1` (stereo not given in full): the composite z-score was -0.366 in test [1]; -0.172 in test [2]; 0.351 in test [3]; -0.0752 in [5]; -0.418 in test [6]; -0.227 in [7]. Also, the composite z-score was -0.187 in test [8]; -0.251 in test [9]; 1.2 in [10]; 0.006 in test [11]; -0.36 in test [13]; -0.27 in [14]. Moreover, the composite z-score is 0.459 in test [15]; -0.0704 in [16]; -0.0709 in test [17]; -0.267 in [18]; 0.0452 in [19]; 0.738 in [20]. The z-score in test [4] was 0.121 (inactive); in test [12], -0.532.
`C=CCCN(CC#C[C@H]1Oc2ccccc2S(=O)(=O)N2CCC[C@@H]12)S(=O)(=O)c1ccc(C)cc1`: the composite z-score is 0.327 in test [1]; -0.342 in test [2]; -0.289 in test [3]; 0.371 in test [5]; 0.0464 in [6]; 0.185 in test [7]. The composite z-score is 0.485 in [8]; 0.435 in test [9]; 1.45 in test [10]; 0.328 in [11]; 0.148 in [13]; -0.498 in test [14]. In addition, the composite z-score in test [15] was -0.863; in [16], -0.0125; in test [17], 0.0048; in test [18], -0.183; in test [19], 0.631; in test [20], -0.189. Moreover, the z-score in [4] is 3.09 (inactive); in test [12], -1.92.
